PubChem BioAssay (Tox21)
Records with an inconclusive call do not appear. Active and inactive are the calls of the source. Unless noted, calls follow the shape of the dose curve; as a rule, active = well fitted curve in the direction sought with a large enough effect in the repeat runs; inconclusive = weak or mixed curves; inactive = no such curve, though single readings can be large; an effect the other way counts as inactive or inconclusive.

Tests used:
[1] = qHTS assay for small molecule agonists of the p53 signaling pathway (AID 651631; calls by dose curve; also: nearly all actives have a fitted effect of over 15% in size)
Outline: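 Testing took place in human colorectal HCT-116 cells with stable p53RE-driven beta-lactamase. After 16 h of compound exposure at 37 °C, a FRET substrate was added and fluorescence recorded 2 h later.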

[2] = qHTS assay for small molecule agonists of the p53 signaling pathway - cell viability (AID 651633; calls by dose curve; also: series mostly up to about 83 µM; nearly all actives have a fitted effect of over 30% in size)
Outline: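 Viability counter-read: CellTiter-Glo luminescence (30 min, room temperature) in the same p53RE-bla plates. These plates had been exposed to compounds for 16 h at 37 C.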

[3] = qHTS assay for small molecules that induce genotoxicity in human embryonic kidney cells expressing luciferase-tagged ATAD5 - cell viability (AID 651634; calls by dose curve; also: nearly all actives have a fitted effect of over 25% in size)
Outline: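 HEK293T cells carrying luciferase-tagged ATAD5, 2,000 cells/well, exposed to compound for 15.5 hr at 37C. Viability read as live-cell protease activity by CellTiter-Fluor fluorescence after 30 min at 37C.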

[4] = qHTS assay for small molecule disruptors of the mitochondrial membrane potential - cell viability (AID 720634; calls by dose curve;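 also: human HepG2 liver cancer cells; series mostly up to about 83 µM; nearly all actives have a fitted effect of over 20% in size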)
Outline: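 HepG2 cells, 2,000 per well, attached overnight, then treated 1 hr at 37 C, 5% CO2. Viability read as ATP by CellTiter-Glo luminescence after 30 min at room temperature. Read in the same wells as the m-MPI membrane-potential dye assay.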

[5] = qHTS assay for small molecule disruptors of the mitochondrial membrane potential (AID 720635)
Outline: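 Mitochondrial membrane potential tracked with Mito-MPS dye, red aggregates (ex 540/em 590 nm) against green monomers (ex 490/em 535 nm). Compound treatment 1 hr at 37C, dye 30 min in HepG2.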

[6] = qHTS assay to test for compound auto fluorescence at 590 nm (red) in HepG2 cells (AID 720674)
Outline: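 We screened compounds on adherent HepG2 cells, incubating them for an hour at 37 C in 5% CO2 before reading emission at 590 nm under 540 nm excitation; values reflect equivalence to Rose Bengal sodium fluorescence.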

[7] = qHTS assay to test for compound auto fluorescence at 535 nm (green) in HepG2 cells (AID 720675)
[8] = qHTS assay to test for compound auto fluorescence at 460 nm (blue) in HEK293 cells (AID 720678)
Outline: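 Blue-channel (Ex/Em 405/460 nm) intensity measured in HEK293 cultures after overnight compound exposure at 37C; signal expressed relative to triamterene. Cells plated 2,000 per well in 10% dialyzed FBS medium and allowed 4-5 hr to attach.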

[9] = qHTS assay to test for compound auto fluorescence at 590 nm (red) in HEK293 cells (AID 720679)
Outline: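 Red-channel autofluorescence (Ex/Em 540/590 nm; Rose Bengal sodium reference) was measured after overnight 37C, 5% CO2 exposure of attached HEK293 cells, 2,000 per well in medium with 10% dialyzed FBS.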

[10] = qHTS assay to test for compound auto fluorescence at 535 nm (green) in HEK293 cells (AID 720680)
[11] = qHTS assay to test for compound auto fluorescence at 460 nm (blue) in HEK293 cell free culture (AID 720681)
Outline: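 Blue fluorescence (Ex 405/Em 460 nm, triamterene-equivalent) was read immediately after pin transfer of compound or DMSO into medium (DMEM, 10% FBS) without cells.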

[12] = qHTS assay to test for compound auto fluorescence at 535 nm (green) in HEK293 cell free culture (AID 720682)
Outline: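 DMEM + 10% FBS, cell-free; cpd or DMSO pinned in; Ex485/Em535 read; output as fluorescein-equivalent signal.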

[13] = qHTS assay to test for compound auto fluorescence at 590 nm (red) in HEK293 cell free culture (AID 720683)
Outline: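 Red-channel autofluorescence of compounds in culture medium (DMEM, 10% FBS), no cells, measured at 540/590 nm. Rose Bengal sodium is the reference fluorophore for equivalence.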

[14] = qHTS assay to test for compound auto fluorescence at 590 nm (red) in HepG2 cell free culture (AID 720684)
Outline: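 Plate contents were MEM with 10% FBS plus test compound or DMSO, no cells. Fluorescence was recorded with 540 nm excitation and 590 nm emission.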

[15] = qHTS assay to test for compound auto fluorescence at 460 nm (blue) in HepG2 cell free culture (AID 720685)
Outline: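 Compound (23 nL) or DMSO pinned into cell-free MEM with 10% FBS; blue fluorescence read at 405/460 nm excitation/emission, expressed as auto-fluorescence equivalency to triamterene.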

[16] = qHTS assay to test for compound auto fluorescence at 535 nm (green) in HepG2 cell free culture (AID 720686)
[17] = qHTS assay to test for compound auto fluorescence at 460 nm (blue) in HepG2 cells (AID 720687)
Outline: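 Blue-channel autofluorescence (Ex/Em 405/460 nm, triamterene-equivalent) was measured after 1 hr compound exposure at 37 C, 5% CO2. Cells were HepG2, plated overnight at 37 C in MEM plus 10% FBS.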

[18] = qHTS assay for small molecules that induce genotoxicity in human embryonic kidney cells expressing luciferase-tagged ATAD5 (AID 651632); also: nearly all actives have a fitted effect of over 15% in size
Outline: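 HEK293T cells carrying luciferase-tagged ATAD5 were given compound or DMSO vehicle and incubated 16 hr at 37C, 5% CO2. Luciferase activity was read after 30 min at room temperature with Amplite; a rise signals genotoxic stress.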

[19] = molecular target: Glucocorticoid receptor (Homo sapiens) (UniProt P04150); test: qHTS assay to identify small molecule agonists of the glucocorticoid receptor (GR) signaling pathway (AID 720691; active = well fitted activation curve with a large enough effect in the signal ratio in the repeat runs, not every such curve was filed as active; the % refers to the signal ratio)
Glucocorticoid receptor (Homo sapiens), sequence (P04150 whole entry, looked up): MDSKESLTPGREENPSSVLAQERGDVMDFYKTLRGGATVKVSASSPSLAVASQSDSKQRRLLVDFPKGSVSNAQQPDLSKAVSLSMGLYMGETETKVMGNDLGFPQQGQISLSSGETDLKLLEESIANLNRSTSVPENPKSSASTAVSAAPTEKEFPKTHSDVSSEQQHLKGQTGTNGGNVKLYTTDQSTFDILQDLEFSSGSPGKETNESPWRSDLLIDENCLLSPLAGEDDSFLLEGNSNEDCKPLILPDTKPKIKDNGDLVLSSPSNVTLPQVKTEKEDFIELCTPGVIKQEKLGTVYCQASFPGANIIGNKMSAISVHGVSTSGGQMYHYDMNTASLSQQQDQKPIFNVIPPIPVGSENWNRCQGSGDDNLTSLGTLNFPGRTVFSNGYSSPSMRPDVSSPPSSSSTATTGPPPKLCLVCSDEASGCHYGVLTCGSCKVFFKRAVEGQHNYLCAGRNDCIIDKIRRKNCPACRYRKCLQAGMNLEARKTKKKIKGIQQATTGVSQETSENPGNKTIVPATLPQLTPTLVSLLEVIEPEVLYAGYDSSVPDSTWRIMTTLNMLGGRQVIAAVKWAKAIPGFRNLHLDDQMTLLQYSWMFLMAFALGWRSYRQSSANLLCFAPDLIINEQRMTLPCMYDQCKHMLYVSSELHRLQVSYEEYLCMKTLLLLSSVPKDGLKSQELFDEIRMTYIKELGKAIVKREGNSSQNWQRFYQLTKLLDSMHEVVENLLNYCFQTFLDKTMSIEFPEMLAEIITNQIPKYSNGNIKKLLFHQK
Outline: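 GR-bla HeLa cells carrying a GRE-driven beta-lactamase reporter, exposed to compounds for 18 h at 37 C. Reporter activation read as fluorescence after 2 h with LiveBLAzer B/G FRET substrate at room temperature.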

[20] = molecular target: Glucocorticoid receptor (Homo sapiens) (UniProt P04150); test: qHTS assay to identify small molecule antagonists of the glucocorticoid receptor (GR) signaling pathway (AID 720692; active = well fitted inhibition curve with a large enough effect in the signal ratio in the repeat runs, not every such curve was filed as active; the % refers to the signal ratio)
Outline: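 GR-bla HeLa cells carrying a GRE-driven beta-lactamase reporter received compound after 4 h plating, then dexamethasone (5 nM final). After 18 h at 37C, the FRET substrate was loaded for 2 h at room temperature and fluorescence read.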
% is scaled to controls: 0 for no effect and ±100 for the full control effect.

CCCCCCOC(=O)CCC
inactive: Potency [1] | Potency [2] | Potency [3] | Potency [4] | Potency [5] | outcome [6] | outcome [7] | Potency [8] | outcome [9] | outcome [10] | Potency [11] | outcome [12] | outcome [13] | outcome [14] | Potency [15] | outcome [16] | Potency [17]

Nc1nc(N)c(-c2ccccc2)s1
inactive: Potency [1] | Potency [18] | Potency [3] | Potency [4] | Potency [5] | outcome [6] | outcome [7] | Potency [8] | outcome [9] | outcome [10] | Potency [11] | outcome [12] | outcome [13] | outcome [14] | outcome [16] | Potency [17] | Potency [19] | Potency [20]

CCCCC(CC)COCCCN (stereo not drawn)
inactive: Potency [1] | Potency [18] | Potency [2] | Potency [3] | outcome [6] | Potency [8] | outcome [9] | outcome [10] | Potency [11] | outcome [12] | outcome [13] | outcome [14] | Potency [15] | outcome [16] | Potency [17] | Potency [19] | Potency [20]

CN1CCN(C2=Nc3ccccc3Sc3ccc(Cl)cc32)CC1
inactive: Potency [1] | Potency [2] | Potency [3] | Potency [4] | outcome [6] | outcome [7] | Potency [8] | outcome [9] | Potency [11] | outcome [12] | outcome [13] | outcome [14] | Potency [15] | outcome [16] | Potency [17] | Potency [19] | Potency [20]

C=CC[N+]1([C@H]2C[C@H]3[C@@H]4CC[C@H]5C[C@H](OC(C)=O)[C@@H](N6CCCCC6)C[C@]5(C)[C@H]4CC[C@]3(C)[C@H]2OC(=O)CC)CCCCC1
inactive: Potency [1] | Potency [18] | Potency [3] | Potency [4] | outcome [6] | outcome [7] | Potency [8] | outcome [9] | outcome [10] | outcome [12] | outcome [13] | outcome [14] | Potency [15] | outcome [16] | Potency [17]

Nc1nc(CC(=O)O)cs1
inactive: Potency [1] | Potency [18] | Potency [3] | Potency [4] | outcome [6] | outcome [7] | Potency [8] | outcome [9] | outcome [10] | Potency [11] | outcome [13] | outcome [14] | Potency [15] | outcome [16] | Potency [17] | Potency [19]

Oc1ccc(C(O)CNCCCCCCNCC(O)c2ccc(O)c(O)c2)cc1O (stereo not drawn)
inactive: Potency [1] | Potency [18] | Potency [3] | Potency [4] | outcome [6] | outcome [7] | Potency [8] | outcome [9] | outcome [10] | Potency [11] | outcome [12] | outcome [13] | outcome [14] | Potency [15] | outcome [16] | Potency [17] | Potency [19] | Potency [20]

O=C(/C=C/c1ccc(O)c(O)c1)O[C@@H]1C[C@](O)(C(=O)O)C[C@@H](O)[C@H]1O
inactive: Potency [1] | Potency [18] | Potency [3] | Potency [4] | outcome [6] | outcome [7] | Potency [8] | outcome [9] | outcome [10] | Potency [11] | outcome [12] | outcome [13] | outcome [14] | Potency [15] | Potency [17] | Potency [19] | Potency [20]

CCCCCCCCCCCCCCCC(=O)OC/C=C(C)/C=C/C=C(C)/C=C/C1=C(C)CCCC1(C)C
inactive: Potency [1] | Potency [18] | Potency [3] | Potency [4] | outcome [6] | outcome [7] | Potency [8] | outcome [9] | outcome [10] | outcome [12] | outcome [13] | outcome [14] | Potency [15] | outcome [16] | Potency [17] | Potency [19]

CC(C)(C)c1ccc(S)cc1
inactive: Potency [1] | Potency [2] | Potency [3] | Potency [4] | Potency [5] | outcome [6] | outcome [7] | Potency [8] | outcome [9] | outcome [10] | Potency [11] | outcome [12] | outcome [13] | outcome [14] | Potency [15] | outcome [16] | Potency [19]

CCN(CC)CCOC(=O)C1(c2ccccc2)CCCC1
inactive: Potency [1] | Potency [18] | Potency [3] | Potency [4] | outcome [6] | outcome [7] | Potency [8] | outcome [9] | outcome [10] | Potency [11] | outcome [12] | outcome [13] | outcome [14] | Potency [15] | outcome [16] | Potency [17] | Potency [19] | Potency [20]

CC(=O)N(O)CCCCCNC(=O)CCC(=O)N(O)CCCCCNC(=O)CCC(=O)N(O)CCCCCN
inactive: Potency [1] | Potency [2] | Potency [3] | Potency [4] | fluorescence, relative to Rose Bengal [6] 0.119% [at 18.6 µM] | fluorescence, % of fluorescein control [7] -0.0519% [at 18.6 µM] | fluorescence, % of triamterene [8] -0.0021% [at 18.6 µM] | fluorescence, % of fluorescent control [9] -0.043% [at 18.6 µM] | fluorescence, % of fluorescein [10] 0.127% [at 18.6 µM] | fluorescence, % of fluorescent control [11] 0.0573% [at 18.6 µM] | activity change [12] 0.033% [at 18.6 µM] | fluorescence, % of fluorescent control [13] -0.0386% [at 18.6 µM] | fluorescence, % of Rose Bengal [14] -0.352% [at 18.6 µM] | fluorescence, % of fluorescent control [15] 0.0393% [at 18.6 µM] | fluorescence, % of fluorescein control [16] 0.169% [at 18.6 µM] | fluorescence, % of fluorescent control [17] 0.041% [at 18.6 µM] | Potency [19] | Potency [20]

Cc1cc(CC(=O)O)c(C)n1-c1ccc(Cl)cc1
inactive: Potency [1] | Potency [18] | Potency [3] | Potency [4] | outcome [6] | outcome [7] | Potency [8] | outcome [9] | outcome [10] | Potency [11] | outcome [12] | outcome [13] | outcome [14] | Potency [15] | outcome [16] | Potency [17] | Potency [19]

C[C@@H](C1=C(CCN(C)C)Cc2ccccc21)c1ccccn1
inactive: Potency [18] | Potency [2] | Potency [3] | Potency [4] | Potency [5] | outcome [6] | outcome [7] | Potency [8] | outcome [9] | outcome [10] | Potency [11] | outcome [12] | outcome [13] | outcome [14] | Potency [15] | outcome [16] | Potency [17]
